# HCV inhibitor: HCV inhibition; Potency, µM (highest dose often 41.8 µM), for the others: at the top dose activity change, negative = inhibition, most hits filed as inhibitors; 340,000 compounds, 3.4% hits; Huh7.5.1 HCVcc-Cre infection, luciferase reporter, 44 h; also: % is scaled to controls: 0 for no effect and ±100 for the full control effect
#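 Reporter virus HCVcc-Cre (~0.5 moi) infects cells exposed to compound; seeding density 1,000 cells/well with 4 h settling beforehand. Luminescence, 15 sec read, taken 44 h post-infection following a 15 min RT substrate incubation.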
# VACV mCherry inh: vaccinia inhibition (mCherry reporter). Vaccinia virus mCherry reporter infection, fluorescence. 310,000 compounds, 0.63% hits. Potency, µM (highest dose often 36.5 µM), inactives show at the highest dose activity change, negative = inhibition, usual class: inhibitors; calls by dose curve; tested in A549 cells; also: % is scaled to controls: 0 for no effect and ±100 for the full control effect; nearly all actives have a fitted effect of over 35% in size
# Pf growth 48h: P. falciparum growth inhibition at 48 hours (one generation); P. falciparum luciferase growth in erythrocytes, 48 h; Potency, µM (top dose mostly 28.7 µM), inactives show top-dose activity change, negative = inhibition, most hits filed as inhibitors; 310,000 compounds, 5.9% hits; also: % is scaled to controls: 0 for no effect and ±100 for the full control effect
#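 Erythrocytes infected with P. falciparum carrying an integrated firefly luciferase reporter (2% hematocrit, 0.1% parasitemia final) were exposed to compounds in RPMI 1640 with 0.5% Albumax at 37 C, 5% CO2. Growth inhibition was scored as reduced luminescence.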
# VACV Venus inh: vaccinia inhibition (Venus reporter); Vaccinia virus Venus reporter expression, fluorescence; Potency, µM (top dose mostly 36.5 µM), inactives show top-dose activity change, negative = inhibition, most hits filed as inhibitors; 330,000 compounds, 0.46% hits; calls by dose curve; tested in A549 cells; also: % is scaled to controls: 0 for no effect and ±100 for the full control effect; nearly all actives have a fitted effect of over 30% in size
# Pf growth 96h: P. falciparum growth inhibition at 96 hour, primary screen for plastid delayed-death inhibitors; P. falciparum luciferase reporter growth, 96 h; Potency, µM (highest dose often 28.7 µM), for inactives: top-dose activity change, negative = inhibition, usual class: inhibitors; 320,000 compounds, 6.9% hits; AID 504834; also: % is scaled to controls: 0 for no effect and ±100 for the full control effect
#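 Cell-based qHTS: luciferase-tagged P. falciparum in erythrocytes (2% hematocrit, 0.05% parasitemia final) incubated with compounds for 96 hours, 37 C, 5% CO2; luciferase detection reagent then added and luminescence measured.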
# NS1 function inh: inhibitors of influenza NS1 protein function; Potency, µM (titrated, usually from 46.1 µM), without a hit: at the highest dose activity, positive = more growth; 270,000 compounds, 0.4% hits; AID 2326; calls by dose curve; also: actives are rising curves; nearly all actives have a fitted effect of over 50% in size
#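 Growth recovery, yeast-based: influenza A NS1 expressed in S. cerevisiae causes slow growth, and suppressors are detected by OD600. The parent strain without NS1 is used as positive control.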
# * hit, by the source's call; i = inactive; ? = inconclusive; . = not tested or not shown; ! = a repeat was not active; [ ] = remark or other dose. An excerpt weighted towards active compounds, which were near 11% of everything screened. Unless noted, calls follow the shape of the dose curve; as a rule, active = well fitted inhibition curve with a large enough effect; inconclusive = small, poorly fitted or top-dose-only effect, or another doubt; inactive = no such curve, though single readings can be large or run the other way. Potency is read from the fitted curve at half-maximal effect.
SMILES,HCV inhibitor,VACV mCherry inh,Pf growth 48h,VACV Venus inh,Pf growth 96h,NS1 function inh
Nc1nc(=S)c2[nH]cnc2[nH]1,1.3µM*,?,8.3µM*,?,?,.
Cc1cc(Nc2cccc(Cl)c2)c2ccccc2n1,?,.,?,.,8%,-23%
CCCOc1nc2c(c(=O)n(C)c(=O)n2C)n1Cc1cccc2ccccc12,?,i,13µM*,-14%,.,-122%
CCC(Sc1ccccc1C(=O)O)C(=O)O (configuration not stated),16%,.,.,.,.,0%
CN(CC(=O)Nc1ccc(F)cc1)C(=O)c1cccc(S(=O)(=O)N2CCN(c3ccc(F)cc3)CC2)c1,8.9µM*,?,12µM*,?,?,.
CCC(=O)N1CCc2cc(-c3csc(NC(=O)c4ccco4)n3)ccc21,?,i,?,6%,25%,11%
O=C(CN1CCCCC1)Nc1nc(-c2ccc(Cl)cc2)cs1,10µM*,i,-7%,-13%,1%,5%
Cc1ccc2c(c1)C(C)(c1ccccc1)CC(C)(C)N2C(=O)c1ccc(F)cc1 (configuration not stated),.,-11%,.,-14%,.,.
CCCCc1c(O)nc2ccccn2c1=O,-1%,-9%,?,-4%,12µM*,8%
Cn1c(=O)c2c(nc(N3CCOCC3)n2CCCNC2=NCCC2)n(C)c1=O,6%,.,19%,-10%,2%,3%
Cn1ccc(C(=O)N/N=C/c2cccnc2)n1,20%,i,9%,-4%,-24%,18%
CN1CCN(CCOc2ccc(-c3ccccc3)cc2)CC1,?,.,?,.,?,-1%
COC(=O)c1cc(=O)n(Cc2cccs2)c(=Nc2ccccc2)s1,?,.,?,.,?,-1%
COc1ccc2oc(C(=O)Nc3nc(-c4ccccn4)cs3)c(C)c2c1,?,-26%,?,-10%,6.6µM*,.
Cc1cc(Nc2ccc3c(c2)OCCO3)c2cc(Cl)ccc2n1,?,-27%,7.4µM*,-16%,247%,9%
Cc1cc(C(=O)NCc2cccnc2)n(-c2ccccc2)n1,-24%,i,17%,-5%,44%,?
Cc1cc(C)c(OCC(=O)Nc2nc(-c3ccccn3)cs2)c(C)c1,4µM*,?,8.3µM*,?,?,.
CC(=O)Nc1cccc(C(=O)/C=C/c2ccc(/C=C/C(=O)c3cccc(NC(C)=O)c3)cc2)c1,?,.,2.9µM*,.,9.3µM*,10%
COc1ccc(C(=O)NCc2cc(C)nc3ccccc23)cc1,16µM*,.,11%,.,11%,?
Cc1ccc2[nH]c(C)c(CCNC(=O)c3cc4cc(Br)ccc4oc3=O)c2c1,.,-1%,.,-6%,.,.
O=C(C[n+]1cc(-c2ccc(Cl)cc2)n2c1CCC2)Nc1nc(-c2ccc(F)cc2)cs1,10µM*,.,-3%,.,?,1%
COc1ccc(CN(C)CC(=O)Nc2ccccc2C(F)(F)F)cc1,1%,.,2%,.,-23%,.
COc1ccc(-c2nc3cc(NC(=O)CSc4ccc(C)cc4)ccc3o2)cc1,.,-20%,.,-13%,.,.
c1csc(-c2cn3ccc4ccccc4c3n2)c1,-29%,?,0.26µM*,-12%,105%,2%
OC(CNCCNc1ncccc1C(F)(F)F)Cn1ccc2ccccc21 (configuration not stated),?,.,1.5µM*,.,1.9µM*,6%
SMILES,HCV inhibitor,VACV mCherry inh,Pf growth 48h,VACV Venus inh,Pf growth 96h,NS1 function inh
CCN(CC)CCCNc1nc2cc(OC)c(OC)cc2c2nc(-c3ccccc3)nn12,?,?,2.3µM*,?,22%,2%
COC(=O)CSc1nc(N)c2c3c(sc2n1)CCCC3,0%,-9%,7%,-5%,29%,-82%
O=C(c1ccccc1)N1CCN=C1c1ccccc1,6%,-14%,-11%,-9%,12µM*,11%
COc1cccc(OC)c1C(=O)NC(=S)NCc1ccccc1,15%,-11%,-7%,-2%,?,1%
Cc1cc2nc(C)n(CCCNC(=O)Nc3ccc(F)cc3)c2cc1C,-27%,.,12µM*,.,.,-3%
CC1CCN(C(C)C(=O)Nc2cc(S(=O)(=O)N3CCCCC3)ccc2Cl)CC1 (configuration not stated),16µM*,-20%,12µM*,-7%,9.3µM*,.
COc1ccc(-c2nc3c(C)cc(Br)cn3c2CC(C)(C)C)cc1OC,.,46%,.,2%,.,.
Cc1cc(=O)n2nc(N3CCC(C(=O)NCc4ccccc4)CC3)sc2n1,9%,-6%,-13%,-6%,-13%,5%
COc1ccc2cc(S(=O)(=O)N3CCCC3)ccc2c1,-9%,i,-1%,0%,6.6µM*,-11%
Cc1ccc(CSC2=NCCN2C(=O)C(C)Oc2ccccc2)cc1 (configuration not stated),12%,-17%,?,-4%,?,.
COc1cc(NC(=O)COc2cc(O)c3c(c2)OC(C)(C)CC3=O)cc(OC)c1OC,0.32µM*,?,?,?,4.1µM*,-4%
CC[n+]1c(C)sc2sc3ccccc3c21,.,.,1.9µM*,.,?,16%
CCc1ccc2oc(=O)cc(CN(C)Cc3ccccc3)c2c1,?,.,8.3µM*,-11%,.,-63%
Cc1cccc(OCCNc2cc(N3CCN(C)CC3)ccc2[N+](=O)[O-])c1,?,i,1%,-1%,5%,0%
Oc1cccc2ccc(/C=C/c3ccccc3Cl)nc12,7.9µM*,?,0%,-25%,-17%,-63%
O=C(O)CCCCCN1C(=O)/C(=C/c2cn(-c3ccccc3)nc2-c2cccs2)SC1=S,-9%,-28%,.,0%,.,.
C=CCn1c2ccccc2c(=O)c2cc(C#CC[C@@H](C)O)ccc21,13µM*,?,0%,-21%,?,.
Fc1cc(F)c2nc(N3CCCCC3)sc2c1,1%,-28%,45%,-18%,8.3µM*,0%
CCOC(=O)c1ccc2c(c1)nc(SC/C(O)=C(\C#N)c1nc3ccccc3[nH]1)n2CC,0%,-9%,35%,1%,63%,3%
Clc1ccccc1CNCCc1c[nH]c2ccccc12,.,-8%,.,-13%,.,.
Cc1cc(=O)n(-c2ccccc2)n1C,-1%,5µM*!,10%,?,31%,.
Cc1ccc(-c2nc(C(=O)NCC3CCCO3)cc3c2[nH]c2ccccc23)cc1 (configuration not stated),?,?,7.4µM*,-26%,?,-18%

# Assay outcomes: PubChem BioAssay, National Center for Advancing Translational Sciences (NCATS)
